Experimental data taken from PubChem BioAssay AID1259373 (The Scripps Research Institute Molecular Screening Center, 2018).
The other results are listed elsewhere or left out. Values without a mark were called inactive. No rule for the calls is given here.

Assay: AlphaScreen optical interference compounds, dose response, counter-screen, biochemical, HTS (AID 1259373)
Details: AlphaScreen optical interference counterscreen, cell-free

Row | Compound | IC50
1 | COc1cc(N2CCOCC2)ccc1Nc1cc(Nc2ccccc2-n2cccn2)c(C(F)(F)F)cn1 | > 6.48 µM
2 | COc1ccc2c(c1)CC(C(=O)Nc1ccc(-c3cn[nH]c3)cc1OCc1ccccc1)CO2 (centres undefined) | > 6.48 µM
3 | CCc1ccc(NC(=O)CS(=O)CC(=O)NCCCc2ccccc2)cc1 (centres undefined) | > 6.48 µM
4 | CCOc1ccccc1N1CCN(Cc2cc(OC)c(O)c([N+](=O)[O-])c2)CC1 | > 6.48 µM
5 | COc1ccc2c(c1)CC(c1nc(Nc3ccc4cnccc4c3)c3ccccc3n1)CO2 (centres undefined) | > 6.48 µM
6 | COc1ccc2c(c1)CC(C(=O)Nc1ccc(-c3cn[nH]c3)cc1OCC(N)=O)CO2 (centres undefined) | > 6.48 µM
7 | NC(=O)COC(=O)/C=C/c1ccc(I)o1 | > 7.27 µM
8 | O=C(Nc1ccc(-c2ccncc2)c(C(F)(F)F)c1)C1COc2ccccc2O1 (centres undefined) | > 6.48 µM
9 | C/C(N)=C(/C#N)C(=O)COC(=O)c1c2c(nc3ccccc13)/C(=C/c1ccco1)CC2 | > 6.27 µM
10 | c1cc2c(cc1CNc1nc(Nc3ccc(N4CCOCC4)cc3)c3ncn(C4CCCCC4)c3n1)OCO2 | > 6.62 µM
11 | C[C@@H](OCc1ccccc1)[C@@H]1NC(=O)[C@H]2CN(C(=O)Nc3cccc(F)c3)CCN2C1=O | > 6.48 µM
12 | O=C(Cc1cccs1)N/N=C\C=C\c1ccco1 | > 6.48 µM
13 | CC[C@@H]1NC(=O)[C@H]2CN(C(=O)NCc3ccccc3)CCN2C1=O | > 6.48 µM
14 | Cc1ccc(NC(=O)COC(=O)CCC(=O)Nc2sc3c(c2C(N)=O)CCC3)cc1F | > 6.95 µM
